The supplement of paper PMC8975748
Structures can show the parent of a compound that is named as a salt.

System: Saccharomyces cerevisiae BY4741 SeMeCo community
Assay: z-score of subpopulation abundance vs DMSO median, subpopulation auxotrophic for HLM; higher = larger share of this subpopulation than in DMSO controls
Details: 10 µM; 24 h; SM minimal medium; subpopulation (auxotrophy): HLM
Protocol: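 Fluorescent four-plasmid SeMeCo (self-establishing metabolically cooperating S. cerevisiae BY4741 community; plasmids pH-mRuby2, pL-mWasabi, pU-eCFP, pM-TagRFP657) was grown 24 h in minimal SM medium with each Selleck FDA-approved drug at 10 µM in 384-well plates. Cells were fixed and imaged by high-content confocal microscopy. For each auxotrophic subpopulation (and the prototroph), a z-score gives the deviation from the DMSO vehicle-control population median.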

SMILES | z-score of subpopulation abundance
CO/N=C(\C(=O)N[C@@H]1C(=O)N2C(C(=O)OCOC(=O)C(C)(C)C)=C(/C=C\c3scnc3C)CS[C@H]12)c1csc(N)n1 [Cefditoren Pivoxil] | 0.31
CCCCCCCCCCCCCCCC[N+](C)(C)C [Cetrimonium Bromide (CTAB)] | 50.7
CC1(C)CC[C@]2(C(=O)O)CC[C@]3(C)C(=CC[C@@H]4[C@@]5(C)CC[C@H](O)C(C)(C)[C@@H]5CC[C@]43C)[C@@H]2C1 [Oleanolic Acid] | 0.33
CCCCC(F)(F)[C@@]1(O)CC[C@H]2[C@@H](CC(=O)[C@@H]2CCCCCCC(=O)O)O1 [Lubiprostone] | -1.01
CC(Cc1ccc(O)c(O)c1)C(C)Cc1ccc(O)c(O)c1 (stereo not given) [Nordihydroguaiaretic acid (NDGA)] | -0.39
Cc1nnc(SCC2=C(C(=O)O)N3C(=O)[C@@H](NC(=O)Cn4cnnn4)[C@H]3SC2)s1 [Cefazolin Sodium] | 0.22
Cc1ccc(Sc2ccccc2N2CCNCC2)c(C)c1 | -0.35
CCCCOc1ccc(CC(=O)NO)cc1 [Bufexamac] | -1.19
CCOC(=O)c1ccc(N)cc1 [Benzocaine] | -0.02
CCCCCCCCN=C(N)NC(N)=NCc1ccc(Cl)c(Cl)c1 [Olanexidine Hydrochloride semihydrate] | 72.9
CN1CCC[C@@H]1Cc1c[nH]c2ccc(CCS(=O)(=O)c3ccccc3)cc12 [Eletriptan HBr] | -0.5
CO/N=C1\C[C@]2(C[C@@H]3C[C@@H](C/C=C(\C)C[C@@H](C)/C=C/C=C4\CO[C@@H]5[C@H](O)C(C)=C[C@@H](C(=O)O3)[C@]45O)O2)O[C@H](/C(C)=C/C(C)C)[C@H]1C [Moxidectin] | 1.14
CC(=O)NC[C@H]1CN(c2ccc(N3CCOCC3)c(F)c2)C(=O)O1 [Linezolid] | -0.75
CO[C@@]1(NC(=O)C(C(=O)O)c2ccc(O)cc2)C(=O)N2C(C(=O)O)=C(CSc3nnnn3C)CO[C@@H]21 (stereo not given in full) [Latamoxef sodium] | 0.83
O=C(O)CCC(=O)OC[C@@H](NC(=O)C(Cl)Cl)[C@H](O)c1ccc([N+](=O)[O-])cc1 [Chloramphenicol sodium succinate] | 0.81
CC(C)(C)C(=O)C(Oc1ccc(Cl)cc1)n1ccnc1 (stereo not given) [Climbazole] | 12.1
C#C[C@]1(O)CC[C@H]2[C@@H]3CCc4cc(OC5CCCC5)ccc4[C@H]3CC[C@@]21C [Quinestrol] | 0.37
CCCN[C@H]1CCc2nc(N)sc2C1 [Pramipexole 2HCl Monohydrate] | -0.59
NC(=O)C(c1ccccc1)(c1ccccc1)[C@@H]1CCN(CCc2ccc3c(c2)CCO3)C1 [Darifenacin HBr] | -0.63
CC[C@H]1OC(=O)[C@H](C)[C@@H](O[C@H]2C[C@@](C)(OC)[C@@H](O)[C@H](C)O2)[C@H](C)[C@@H](O[C@@H]2O[C@H](C)C[C@H](N(C)C)[C@H]2O)[C@](C)(O)C[C@@H](C)C(=O)[C@H](C)[C@@H](O)[C@]1(C)O [Erythromycin] | 0.66

SMILES | z-score of subpopulation abundance
CC(=O)OCC1=C(C(=O)O)N2C(=O)[C@@H](NC(=O)CSc3ccncc3)[C@H]2SC1 [Cephapirin Benzathine] | 0.47
C[C@@H](c1ncncc1F)[C@](O)(Cn1cncn1)c1ccc(F)cc1F [Voriconazole] | 41.5
CC(C)Cc1ccc(C(C)C(=O)O)cc1 (stereo not given) [Ibuprofen] | 0.37
O=C(Cn1cnnn1)N[C@@H]1C(=O)N2C(C(=O)O)=C(CSc3nncs3)CS[C@H]12 [Ceftezole] | -0.2
COc1cccc2c1C(=O)c1c(O)c3c(c(O)c1C2=O)CC(O)(C(=O)CO)CC3OC1CC(N)C(O)C(C)O1 (stereo not given) [Doxorubicin (Adriamycin) HCl] | 2.16
CN(C/C=C/C#CC(C)(C)C)Cc1cccc2ccccc12 [Terbinafine HCl] | -0.22
C[C@]1(COc2ccc(N3CCC(Oc4ccc(OC(F)(F)F)cc4)CC3)cc2)Cn2cc([N+](=O)[O-])nc2O1 [Delamanid] | 0.05
COc1ccnc(C[S+]([O-])c2nc3cc(-n4cccc4)ccc3[nH]2)c1C (stereo not given) [Ilaprazole] | 1.1
CN(C)CCC=C1c2ccccc2C(C)(C)c2ccccc21 [Melitracen hydrochloride] | -1.11
COc1ccnc(C[S+]([O-])c2nc3cc(OC(F)F)ccc3[nH]2)c1OC (stereo not given) [Pantoprazole sodium] | -0.85
O=C(O)C[C@H](O)C[C@H](O)/C=C/c1c(C2CC2)nc2ccccc2c1-c1ccc(F)cc1 [Pitavastatin Calcium] | 2.39
Cc1cc(CC(C)CC(C)(C)C)n(O)c(=O)c1 (stereo not given) [Piroctone Olamine] | 39.5
CN[C@H](CC(C)C)C(=O)N[C@H]1C(=O)N[C@@H](CC(N)=O)C(=O)N[C@H]2C(=O)N[C@H]3C(=O)N[C@H](C(=O)N[C@H](C(=O)O)c4cc(O)cc(O)c4-c4cc3ccc4O)[C@H](O)c3ccc(c(Cl)c3)Oc3cc2cc(c3O[C@@H]2O[C@H](CO)[C@@H](O)[C@H](O)[C@H]2O[C@H]2C[C@](C)(N)[C@H](O)[C@H](C)O2)Oc2ccc(cc2Cl)[C@H]1O [Vancomycin] | -0.2
O=C1OCCN1/N=C/c1ccc([N+](=O)[O-])o1 [Furazolidone] | -0.06
COc1ccccc1N1CCN(CCCNc2cc(=O)n(C)c(=O)n2C)CC1 [Urapidil HCl] | -0.67
CO/N=C(\C(=O)N[C@@H]1C(=O)N2C(C(=O)O)=C(CSc3nc(=O)c(O)nn3C)CS[C@H]12)c1csc(N)n1 [Ceftriaxone Sodium Trihydrate] | 0.5
Cn1c(=O)c2c(ncn2CC2OCCO2)n(C)c1=O [Doxofylline] | -0.9
Cc1c(S(=O)(=O)O)oc2c1C(=O)C(=O)c1c-2ccc2c1CCCC2(C)C [Tanshinone IIA sulfonate (sodium)] | 3.71
NC(=O)OCC(COC(N)=O)c1ccccc1 [Felbamate] | -1.16
COCCCC/C(=N\OCCN)c1ccc(C(F)(F)F)cc1 [Fluvoxamine maleate] | -0.76
